Calb FLC = C. albicans growth inhibition with fluconazole, primary screen, CaCi-2 strain, Alamar Blue fluorescence. C. albicans CaCi-2 (fluconazole-resistant clinical isolate) + fluconazole, 48 h. AID 1979, 2009. hit rate 0.57% among 300,000. growth inhibition, % (test concentration not listed);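 active = growth inhibition above about 58% in most replicates, limit read from the data, passing the limit was not always enough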;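 note: all wells also contain fluconazole at 8 µg/ml as a sub-toxic cotreatment; 0% = median of DMSO wells and 100% = median of geldanamycin control wells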
PfHsp90 set2 = growth inhibition of PfHsp90-expressing yeast, primary screen, antimalarial PfHsp90 inhibitor project, S. cerevisiae, BacTiter-Glo luminescence, single point, set 2. BacTiter-Glo ATP, 48 h; yeast lacking PDR1 and PDR3 efflux regulators. inhibition, % at 9.4 µM. hit rate 0.32% among 310,000. AID 504621, 2011;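 active = every replicate shows inhibition above about 80%, whatever the replicate mean, limit read from the data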;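 note: 0% = DMSO neutral controls and 100% = 20 µM radicicol positive controls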
Shn3 inh set2 = reduction of Shn3 3'UTR firefly luciferase signal, primary screen, Schnurri-3 inhibitor project, cell-based, Clone20 osteoblasts, set 2. hit rate 0.52% among 360,000. inhibition, % at 12.5 µM. Clone20 osteoblast Shn3 3'UTR firefly luciferase, 24 h. AID 588674, 2011;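 active = mean inhibition of at least 75% with every replicate also reaching 75%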;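 note: 0% = median of neutral control wells and 100% = pilot-screen positive control compound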
CSC inhib = cancer stem cell viability inhibitors, primary screen, luminescence; cancer stem cell-like cells viability; inhibition, % at 7.5 µM; hit rate 1.1% among 300,000; in the data active = inhibition above about 75%; tested in HMLE shEcad cells
Beta cell apopt = inhibitors of cytokine-induced beta cell apoptosis, primary screen, luminescence | INS-1E cytokine-induced death, ATP luminescence, 48 h; percent of positive-control rescue, neutral wells zero | protection from apoptosis, % (test concentration not listed) | hit rate 0.8% among 300,000;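 active = Every replicate reaches about 75%, or at least half do and their mean reaches it too, limit read from the data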;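 note: 0% = cytokine-treated negative control wells and 100% = positive control rescue; higher means more ATP so stronger rescue from cytokine killing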
Active calls of the source: *. Rows were chosen to be rich in hits. Some 2.2% of all compounds tested hit in one or more screens of this group.

What do the screens show for `O=C(COC(=O)c1ccccc1NCCO)NNC(=O)c1cccs1`?
Calb FLC: -10; Shn3 inh set2: -19; CSC inhib: -7; Beta cell apopt: -4

How did COc1ccc(NC(=O)NC(C)C2CC3CCC2C3)cc1 (stereo not given) do in these assays?
Calb FLC: 1; PfHsp90 set2: 7; Shn3 inh set2: 5; CSC inhib: 5; Beta cell apopt: -18

Results for COc1cc(Br)cc(/C=C/c2ccc3cccc(O)c3n2)c1O ?
Calb FLC: -2; PfHsp90 set2: -65; Shn3 inh set2: 11; CSC inhib: 92*; Beta cell apopt: 34

Results for CC(=NNC(=S)N1CCN(C2CCCCCC2)CC1)c1ccccn1 ?
PfHsp90 set2: 103*; Shn3 inh set2: 93*

What do the screens show for `CCN(CC)CCNC1=NCCn2c1cc1cc(OC)ccc12`?
Calb FLC: 26; PfHsp90 set2: 67; Shn3 inh set2: -21; CSC inhib: 16; Beta cell apopt: 6

What do the screens show for `COc1cc(SC)ccc1C(=O)OCC(=O)NCCNC(=O)COC(=O)c1ccc(SC)cc1OC`?
Calb FLC: -18; PfHsp90 set2: -3; Shn3 inh set2: 8; CSC inhib: -17; Beta cell apopt: -3

Results for Cc1ccc(C(=O)NNC(=O)C(NC(=O)c2cccc(C)c2)C(C)C)cc1 (stereo not given) ?
PfHsp90 set2: -6; Shn3 inh set2: -7; Beta cell apopt: -14

How did CCCC/C(O)=C1\C(=O)CCCC1=NCCc1c(C)[nH]c2ccccc12 do in these assays?
Calb FLC: 8; PfHsp90 set2: 11; Shn3 inh set2: 25; CSC inhib: -3; Beta cell apopt: -1

How did CCCCn1c(CN2CCN(C(=O)OCC)CC2)nc2c1c(=O)n(C)c(=O)n2C do in these assays?
Calb FLC: 102*; Shn3 inh set2: 62; CSC inhib: -5; Beta cell apopt: 0

What do the screens show for `C/C(=N\NC(=O)c1ccoc1C)c1cccc2ccccc12`?
Calb FLC: 7; PfHsp90 set2: 8; Shn3 inh set2: 3; CSC inhib: 2; Beta cell apopt: 10

What do the screens show for `COc1ccc(NC(=O)c2sc3nc(C)nc(N4CCN(c5ccccn5)CC4)c3c2C)cc1Cl`?
Calb FLC: -10; PfHsp90 set2: -8; Shn3 inh set2: 41; CSC inhib: 9; Beta cell apopt: 6

Results for O=C(NC(Nc1nc2ccc([N+](=O)[O-])cc2s1)(C(F)(F)F)C(F)(F)F)c1cccnc1 ?
Calb FLC: 34; PfHsp90 set2: 11; Shn3 inh set2: 83; CSC inhib: 70; Beta cell apopt: 119*

Results for Cc1cc2c(cc1C)C(c1cc(Br)ccc1F)CC(=O)N2 (stereo not given) ?
Calb FLC: -12; PfHsp90 set2: 22; Shn3 inh set2: 16; CSC inhib: 172*; Beta cell apopt: -3

Results for COc1ccc(-n2cccc2/C=C2\C(=N)N3N=C(C(C)C)SC3=NC2=O)cc1 ?
Calb FLC: 98*; PfHsp90 set2: -21; Shn3 inh set2: -14; CSC inhib: -1; Beta cell apopt: 1

What do the screens show for `O=C(NCC1CCCO1)C(c1ccc(F)cc1)N(Cc1ccc(F)cc1)C(=O)Cn1nnc(-c2cccs2)n1` (stereo not given)?
Calb FLC: 104*; PfHsp90 set2: -5; Shn3 inh set2: 7; CSC inhib: -17; Beta cell apopt: 8

How did Cc1nc(SCC(=O)c2cc3ccccc3oc2=O)c(C#N)c(-c2ccccc2)c1C(=O)Nc1ccccc1 do in these assays?
Calb FLC: 2; PfHsp90 set2: -7; Shn3 inh set2: 1; CSC inhib: 33; Beta cell apopt: 13

How did CN(C)S(=O)(=O)Oc1cccc(C(=O)Nc2ccccc2Cl)c1 do in these assays?
Calb FLC: 23; Shn3 inh set2: -41; CSC inhib: 3; Beta cell apopt: 8

Results for O=C(NNc1cccc(Cl)c1)c1cccnc1Cl ?
Calb FLC: 33*; PfHsp90 set2: 15; Shn3 inh set2: 0; CSC inhib: 45; Beta cell apopt: 5

What do the screens show for `CC(=C/c1ccco1)/C=N/NC(=O)c1nnn(-c2nonc2N)c1CN(C)C`?
Calb FLC: 29; PfHsp90 set2: -7; Shn3 inh set2: -13; CSC inhib: -13; Beta cell apopt: -6

What do the screens show for `CC(C)C[C@@H]1NC(=O)[C@H](C(C)C)NC(=O)c2cc([N+](=O)[O-])cc(I)c2NCC[C@@H](C(N)=O)NC1=O`?
Calb FLC: 15; CSC inhib: -7; Beta cell apopt: -3

Results for COc1cccc(CNC(=O)CCNS(=O)(=O)c2ccc(C)cc2)c1 ?
Calb FLC: -4; PfHsp90 set2: -24; Shn3 inh set2: -11; CSC inhib: -13; Beta cell apopt: -6

Screening data deposited in PubChem BioAssay by Broad Institute.
